“And” between values parts separate entries of the source, which are not always exact repeats. Identical values can stand only once. Results filed as inconclusive are left out. The source made the active and inactive calls. Unless noted, calls come from the whole dose curve; as a rule, active = well fitted curve in the direction sought with a large enough effect in the repeat runs; inconclusive = weak or mixed curves; inactive = no such curve, though single readings can be large; an effect the other way counts as inactive or inconclusive.
How the values were obtained:
[1] = qHTS assay to identify small molecule agonists of the peroxisome proliferator-activated receptor delta (PPARd) signaling pathway - cell viability counter screen (AID 743211); note: nearly all actives have a fitted effect of over 55% in size; note: potency is the fitted concentration of half-maximal effect
In short: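 Tox21 library compounds, delivered in DMSO, were incubated 17 h with PPARd-bla HEK293H cells; cytotoxicity was taken from CellTiter-Glo luminescence read 30 min after reagent addition.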

[2] = molecular target: Peroxisome proliferator-activated receptor delta (Homo sapiens) (UniProt Q03181); assay: qHTS assay to identify small molecule antagonists of the peroxisome proliferator-activated receptor delta (PPARd) signaling pathway (AID 743215; active = well fitted inhibition curve with a large enough effect in the signal ratio in the repeat runs, not every such curve was filed as active; the % refers to the signal ratio;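 note: cells stimulated with agonist L165041 at 300 nM final during compound exposure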; note: potency is the fitted concentration of half-maximal effect)
In short: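 Plated HEK293H PPARd-bla cells rested 5 h at 37 C and 5% CO2. Compound, then agonist L165041 at 300 nM final, was added; 17 h at 37 C followed. Substrate loading, 2 h room temperature, fluorescence measured.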

[3] = qHTS assay to identify small molecule antagonists of the farnesoid-X-receptor (FXR) signaling pathway - cell viability counter screen (AID 743221; active = well fitted cell-killing curve with a large enough effect in the repeat runs, not every such curve was filed as active; note: nearly all actives have a fitted effect of over 50% in size; note: potency is the fitted concentration of half-maximal effect)
In short: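 Cytotoxicity is taken from ATP luminescence (CellTiter-Glo, 30 min, room temperature) in FXR-bla HEK 293T cells previously incubated 16 h at 37 C with compound and chenodeoxycholic acid at 50 uM final.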

[4] = qHTS assay to identify small molecule agonists of the endoplasmic reticulum stress response signaling pathway - cell viability counter screen (AID 1159517; calls by dose curve; note: nearly all actives have a fitted effect of over 50% in size; note: potency is the fitted concentration of half-maximal effect)
In short: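 In parallel with the ESRE reporter read, cytotoxicity was scored by CellTiter-Glo luminescence (30 min, room temperature) on HeLa ESRE-bla cells dosed for 5 hr.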

[5] = qHTS assay to identify small molecule antagonists of the retinoid-related orphan receptor gamma (ROR-gamma) signaling pathway - cell viability counter screen (AID 1159520); note: nearly all actives have a fitted effect of over 50% in size; note: potency is the fitted concentration of half-maximal effect
In short: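 Tet-on ROR gamma CHO cells were given compounds for 2 hr, then doxycycline hyclate at 1 uM final, and incubated 16 hr at 37 C. Viability was measured as ATP content by CellTiter-Glo luminescence.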

[6] = molecular target: Nuclear receptor ROR-gamma (Homo sapiens) (UniProt P51449); assay: qHTS assay to identify small molecule antagonists of the retinoid-related orphan receptor gamma (ROR-gamma) signaling pathway (AID 1159521; note: nearly all actives have a fitted effect of over 50% in size; note: potency is the fitted concentration of half-maximal effect)
In short: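 Inducible-expression reporter assay: doxycycline (1 uM final) switched on RORγ in CHO cells bearing a ROR response element-luciferase construct, with test compounds present from 2 h beforehand. Decreased luminescence after 16 h defined antagonist activity.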

[7] = qHTS assay to identify small molecule agonists of the AP-1 signaling pathway - cell viability counter screen (AID 1159525; calls by dose curve; note: nearly all actives have a fitted effect of over 55% in size; note: potency is the fitted concentration of half-maximal effect)
In short: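 Same-well cytotoxicity counter screen of the Tox21 10K library in ME-180 cells. The readout is ATP-dependent luminescence after 5 h compound treatment. Data are normalised to DMSO and tetra n-octyl ammonium bromide controls.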

[8] = qHTS assay to identify small molecule agonists of the AP-1 signaling pathway (AID 1159526; calls by dose curve; note: potency is the fitted concentration of half-maximal effect)
[9] = molecular target: Retinoic acid receptor RXR-alpha (Homo sapiens) (UniProt P19793); assay: qHTS assay to identify small molecule agonists of the RXR signaling pathway (AID 1159527; calls by dose curve; note: nearly all actives have a fitted effect of over 35% in size)
In short: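 Compounds in DMSO were added to RXR-alpha-UAS-bla HEK 293T cells kept in 2% charcoal-stripped serum, and incubated 16 hr at 37 C with 5% CO2. Reporter signal came from a 2 hr B/G FRET substrate step.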

[10] = molecular target: Peroxisome proliferator-activated receptor delta (Homo sapiens) (UniProt Q03181); assay: qHTS assay to identify small molecule agonists of the peroxisome proliferator-activated receptor delta (PPARd) signaling pathway (AID 743212; calls by dose curve)
In short: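 Tox21 library screened in GeneBLAzer PPARd UAS-bla HEK293H cells. After compound treatment at 37 C, a FRET-based beta-lactamase substrate was applied for 2 h and fluorescence recorded.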

[11] = qHTS assay to identify small molecule antagonists of the peroxisome proliferator-activated receptor delta (PPARd) signaling pathway - cell viability counter screen (AID 743213); note: nearly all actives have a fitted effect of over 50% in size; note: potency is the fitted concentration of half-maximal effect
In short: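 Luminescence from CellTiter-Glo, added after the bla read and incubated 30 min at room temperature, gives viability of HEK293H PPARd-bla cells exposed to compounds for 17 h at 37 C with 300 nM L165041.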

[12] = molecular target: Bile acid receptor (Homo sapiens) (UniProt Q96RI1); assay: qHTS assay to identify small molecule antagonists of the farnesoid-X-receptor (FXR) signaling pathway (AID 743217; active = well fitted inhibition curve with a large enough effect in the signal ratio in the repeat runs, not every such curve was filed as active; the % refers to the signal ratio; note: potency is the fitted concentration of half-maximal effect)
In short: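 Screen of the Tox21 10K library in quantitative HTS format using FXR-UAS-bla HEK 293T reporter cells. Agonist chenodeoxycholic acid, 50 uM final, added with compounds; 16 h incubation at 37 °C; beta-lactamase FRET fluorescence measured.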

[13] = qHTS assay to identify small molecule agonists of the farnesoid-X-receptor (FXR) signaling pathway - cell viability counter screen (AID 743218); note: nearly all actives have a fitted effect of over 45% in size; note: potency is the fitted concentration of half-maximal effect
In short: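 Viability of FXR-bla HEK 293T cells is measured by ATP-based CellTiter-Glo luminescence following 16 h compound treatment at 37 C and a prior 2 h room-temperature beta-lactamase substrate step.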

[14] = molecular target: Bile acid receptor (Homo sapiens) (UniProt Q96RI1); assay: qHTS assay to identify small molecule agonists of the farnesoid-X-receptor (FXR) signaling pathway (AID 743220; active = well fitted activation curve with a large enough effect in the signal ratio in the repeat runs, not every such curve was filed as active; the % refers to the signal ratio)
In short: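 FXR-UAS-bla HEK 293T cells carrying a UAS-driven beta-lactamase reporter were plated for 5 h at 37C/5% CO2, then exposed to DMSO-dissolved Tox21 10K compounds for 16 h at 37C. A LiveBLAzer B/G FRET substrate was loaded for 2 h at room temperature before fluorescence reading.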

[15] = qHTS assay to identify small molecule agonists of the vitamin D receptor (VDR) signaling pathway - cell viability counter screen (AID 743224); note: nearly all actives have a fitted effect of over 50% in size; note: potency is the fitted concentration of half-maximal effect
In short: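 Compounds were pin-transferred onto VDR-bla cells plated 4 h earlier; following 16 h incubation at 37C, cell viability was quantified by CellTiter-Glo luminescence after 30 min at room temperature.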

[16] = qHTS assay to identify small molecule antagonists of the vitamin D receptor (VDR) signaling pathway - cell viability counter screen (AID 743225); note: nearly all actives have a fitted effect of over 50% in size; note: potency is the fitted concentration of half-maximal effect
In short: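 Same-well multiplex: following 16 h treatment of HEK 293T cells carrying a UAS-driven beta-lactamase reporter with compound and agonist (3 nM final), and a 2 h FRET substrate step, CellTiter-Glo was added and luminescence read after 30 min.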

[17] = molecular target: Vitamin D3 receptor (Homo sapiens) (UniProt P11473); assay: qHTS assay to identify small molecule agonists of the vitamin D receptor (VDR) signaling pathway (AID 743222; calls by dose curve)
In short: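 Fluorescence from cleaved LiveBLAzer B/G FRET substrate served as readout. VDR-bla cells had been treated 16 h at 37C with test compounds in DMSO, following a 4 h settling period, and substrate was loaded for 2 h at RT.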

[18] = molecular target: Vitamin D3 receptor (Homo sapiens) (UniProt P11473); assay: qHTS assay to identify small molecule antagonists of the vitamin D receptor (VDR) signaling pathway (AID 743223; active = well fitted inhibition curve with a large enough effect in the signal ratio in the repeat runs, not every such curve was filed as active; the % refers to the signal ratio; note: potency is the fitted concentration of half-maximal effect)
In short: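 Quantitative HTS in VDR-bla reporter cells stimulated with 1alpha,25-dihydroxyvitamin D3, 3 nM final. Compound exposure 16 h, 37C, 5% CO2. Read-out: beta-lactamase FRET substrate fluorescence, 2 h RT.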

Measured: Potency

Chain of Retinoic acid receptor RXR-alpha (Homo sapiens) (P19793 whole entry, looked up): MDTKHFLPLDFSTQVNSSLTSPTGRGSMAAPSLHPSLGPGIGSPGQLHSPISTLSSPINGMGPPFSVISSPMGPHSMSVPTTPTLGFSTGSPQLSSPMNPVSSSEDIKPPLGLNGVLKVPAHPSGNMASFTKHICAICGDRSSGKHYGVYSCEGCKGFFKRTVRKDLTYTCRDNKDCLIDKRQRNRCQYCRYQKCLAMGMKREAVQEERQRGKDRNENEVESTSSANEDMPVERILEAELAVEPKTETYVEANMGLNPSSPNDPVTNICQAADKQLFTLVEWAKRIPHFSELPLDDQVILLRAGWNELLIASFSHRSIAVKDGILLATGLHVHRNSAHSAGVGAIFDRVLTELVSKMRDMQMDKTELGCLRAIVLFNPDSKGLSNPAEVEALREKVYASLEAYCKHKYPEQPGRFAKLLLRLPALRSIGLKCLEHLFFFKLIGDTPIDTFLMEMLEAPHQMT
Chain of Bile acid receptor (Homo sapiens) (Q96RI1 whole entry, looked up): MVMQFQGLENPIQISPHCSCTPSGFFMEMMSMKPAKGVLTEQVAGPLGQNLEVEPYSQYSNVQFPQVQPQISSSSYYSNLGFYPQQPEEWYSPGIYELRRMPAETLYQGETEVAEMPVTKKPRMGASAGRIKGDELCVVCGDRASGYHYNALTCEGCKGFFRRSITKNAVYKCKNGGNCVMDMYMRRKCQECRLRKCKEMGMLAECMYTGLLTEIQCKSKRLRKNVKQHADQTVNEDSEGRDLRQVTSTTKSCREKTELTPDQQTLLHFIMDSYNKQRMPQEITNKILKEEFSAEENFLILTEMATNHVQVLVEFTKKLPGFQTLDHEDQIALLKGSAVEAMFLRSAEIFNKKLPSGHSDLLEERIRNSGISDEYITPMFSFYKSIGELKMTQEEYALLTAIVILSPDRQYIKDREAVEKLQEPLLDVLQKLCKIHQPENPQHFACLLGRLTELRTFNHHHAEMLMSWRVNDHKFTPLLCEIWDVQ
Chain of Vitamin D3 receptor (Homo sapiens) (P11473 whole entry, looked up): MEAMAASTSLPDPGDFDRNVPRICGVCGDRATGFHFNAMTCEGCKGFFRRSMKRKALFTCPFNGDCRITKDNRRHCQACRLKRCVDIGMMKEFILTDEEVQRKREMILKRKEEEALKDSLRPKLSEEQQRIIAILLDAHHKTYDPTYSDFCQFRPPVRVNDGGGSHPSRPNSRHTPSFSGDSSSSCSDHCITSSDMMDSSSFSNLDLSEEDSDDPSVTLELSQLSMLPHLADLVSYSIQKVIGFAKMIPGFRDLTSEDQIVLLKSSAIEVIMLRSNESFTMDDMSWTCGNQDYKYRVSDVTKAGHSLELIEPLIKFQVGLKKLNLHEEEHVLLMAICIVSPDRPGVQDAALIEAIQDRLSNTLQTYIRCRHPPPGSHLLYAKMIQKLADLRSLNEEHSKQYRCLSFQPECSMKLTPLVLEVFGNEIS
Chain of Peroxisome proliferator-activated receptor delta (Homo sapiens) (Q03181 whole entry, looked up): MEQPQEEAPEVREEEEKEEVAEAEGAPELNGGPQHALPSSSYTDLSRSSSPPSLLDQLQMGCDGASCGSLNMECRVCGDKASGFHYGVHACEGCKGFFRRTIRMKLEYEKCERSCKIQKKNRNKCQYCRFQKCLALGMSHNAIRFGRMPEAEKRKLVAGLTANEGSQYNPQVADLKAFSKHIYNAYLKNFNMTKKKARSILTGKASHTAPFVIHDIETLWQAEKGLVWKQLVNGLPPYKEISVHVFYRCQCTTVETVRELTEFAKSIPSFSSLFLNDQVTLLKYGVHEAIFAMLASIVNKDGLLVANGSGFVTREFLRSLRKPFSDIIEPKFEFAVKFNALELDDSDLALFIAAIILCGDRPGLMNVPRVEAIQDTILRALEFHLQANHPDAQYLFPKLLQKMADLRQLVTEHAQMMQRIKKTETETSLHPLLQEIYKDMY

O=C(CCl)C(Cl)Cl
active: [1] 17.5 µM | [2] 49.4 µM | [3] 49.4 µM | [5] 27.6 µM | [6] 6.17 µM
inactive: [4]

CCc1ccccc1C
inactive: [5] | [6] | [7] | [8] | [9]

c1ccc(Nc2ccc3ccccc3c2)cc1
active: [7] 48.7 µM
not listed: [5] | [8] | [17] | [18]
inactive: all other assays above

O=C1C=CC(=O)c2ccccc21
active: [5] 3.44 µM | [6] 1.54 µM | [7] 15.5 µM

CN(C)[C@@H]1C(=O)C(C(N)=O)=C(O)[C@@]2(O)C(=O)C3=C(O)c4c(O)ccc(Cl)c4[C@@](C)(O)[C@H]3C[C@@H]12
inactive: [1] | [11] | [13] | [14] | [3] | [15] | [16] | [4] | [5] | [7]

Clc1ccc(C(c2ccccc2Cl)C(Cl)(Cl)Cl)cc1 (stereo unspecified)
active: [1] 49.3 µM and 28.7 µM | [13] 62.1 µM | [15] 43.9 µM | [4] 43.9 µM | [6] 40.2 µM | [7] 36.1 µM
inactive: [10] | [11] | [2] | [3] | [17] | [18]

CC(=[OH+])/C=C(/C)[O-].CC(=[OH+])/C=C(\C)[O-].CC(=[OH+])/C=C(\C)[O-].[Al]
inactive: [5] | [6] | [7] | [8] | [9]

Cl/C=C\CCl
inactive: [5] | [6] | [8] | [9]

N#Cc1ccccc1N
inactive: [5] | [6] | [7] | [8] | [9]

O=C/C(Cl)=C(/Cl)C(=O)O
active: [5] 48.5 µM and 34.4 µM | [6] 13.7 µM and 21.7 µM
inactive: [1] | [10] | [11] | [3] | [15] | [16] | [8]

C[C@]12CC[C@H](O)C[C@H]1CC[C@@H]1[C@@H]2C[C@@H](O)[C@]2(C)[C@@H](C3=CC(=O)OC3)CC[C@]12O
inactive: [5] | [6] | [8]

ClCCN1CCOCC1
inactive: [5] | [6] | [7] | [8] | [9]

COc1cccc2c1C(=O)c1c(O)c3c(c(O)c1C2=O)C[C@@](O)(C(=O)CO)CC3OC1CC(N2CCOC(OC)C2)C(O)C(C)O1 (stereo partly specified)
active: [5] 0.133 µM | [6] 0.298 µM
inactive: [1] | [10] | [11] | [13] | [3] | [15] | [7]

NC(=O)CCl
inactive: [5] | [6] | [7] | [9]

CC1(C)CN=C(NN=C(/C=C/c2ccc(C(F)(F)F)cc2)/C=C/c2ccc(C(F)(F)F)cc2)NC1
active: [1] 7.76 µM | [11] 6.92 µM | [12] 19.5 µM | [13] 11 µM | [3] 15.5 µM | [18] 13.8 µM | [15] 6.92 µM | [16] 11 µM | [5] 24.3 µM | [6] 12.2 µM | [7] 43.6 µM

Clc1ccc(-c2ccccc2)cc1
inactive: [5] | [6] | [7] | [8] | [9]

CN(C)S(=O)(=O)N(SC(F)(Cl)Cl)c1ccccc1
active: [1] 24.5 µM | [11] 27.5 µM | [13] 38.9 µM | [3] 43.6 µM | [15] 15.5 µM | [16] 27.5 µM | [5] 5.45 µM | [6] 4.86 µM | [7] 34.7 µM

ClC1=C(Cl)[C@]2(Cl)[C@@H]3[C@@H]4C[C@@H]([C@H]5O[C@@H]45)[C@@H]3[C@@]1(Cl)C2(Cl)Cl
active: [1] 49 µM | [13] 56.4 µM | [15] 30.6 µM | [5] 61.1 µM | [6] 19.3 µM | [7] 43.6 µM

NC(=O)c1ccc(N)nc1
active: [5] 1.22 µM | [6] 0.611 µM
inactive: [8]

Oc1ccccc1Br
inactive: [5] | [6] | [7] | [8] | [9]

Clc1ccc(-c2ccc(Cl)c(Cl)c2Cl)c(Cl)c1Cl
active: [1] 20.8 µM | [13] 46.6 µM
not listed: [4] | [7] | [9] | [10] | [12]
inactive: all other assays above

ClC1=C(Cl)[C@]2(Cl)[C@@H]3[C@@H](Cl)[C@@H](Cl)C[C@@H]3[C@@]1(Cl)C2(Cl)Cl
inactive: [5] | [6] | [8] | [9]

C[As+](C)(C)CC(=O)[O-]
inactive: [5] | [6] | [7] | [9]
active: [8] 43.6 µM

COc1ccc(OC)c(C=O)c1
inactive: [5] | [6] | [7] | [9]

CC(=[OH+])/C=C(/C)[O-].CC(=[OH+])/C=C(\C)[O-].CC(=[OH+])/C=C(\C)[O-].[Fe]
inactive: [5] | [6] | [7] | [8] | [9]

CN(CCCC(O)c1cccnc1)N=O (stereo unspecified)
inactive: [5] | [6] | [8] | [9]

CCOP(=S)(OCC)SCS(=O)(=O)C(C)(C)C
inactive: [5] | [6] | [7] | [9]

N#C/C=C/c1ccccc1
inactive: [5] | [6] | [8] | [9]
